From PubChem
Rows were chosen to be rich in hits. Some 6.9% of all compounds tested hit in one or more screens of this group.
Cy5 interf NS3h: enhances or quenches Cy5 fluorescence in NS3h assay | Cy5-dT15 DNA with NS3h, fluorescence interference; actives lie on both sides; signal over control mean, under 1 quenches | fluorescence interference ratio at 100 µM | AID 720488 | actives 6% (n = 16,000);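 active = compound fluorescence over control fluorescence at most 0.8, a quencher, or at least a set upper limit, an enhancer; inactive = ratio between 0.8 and the set upper limit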
HCV NS3h FP: blocks HCV NS3 helicase binding to DNA; NS3h Cy5-dT15 DNA binding, fluorescence polarization; inhibition, % at 100 µM; actives 1.6% (n = 16,000); AID 687043;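 active = inhibition above the average over every tested compound plus 3 SD, cut at about 40% in these data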
Active calls of the source: *.

SMILES	Cy5 interf NS3h	HCV NS3h FP
Cc1csc(Nc2ccccc2)[n+]1CCO	1.21*	4.4
O=[N+]([O-])c1cccc(-c2nc(-c3ccc(Cl)cc3)no2)c1	0.981	-9.4
O=C1NC(=S)N(c2cccc(Br)c2)C(=O)/C1=C/c1ccc(O)c(Cl)c1	1.16	-5.0
CS(=O)(=O)N1CCN(CCCc2ccccc2)CC1	1.05	-5.4
O=C(NCCc1ccccc1)c1nn2c(c1Br)NC(c1ccccc1)CC2C(F)(F)F (stereo not given)	0.944	3.7
CC(C)C(NC(=O)c1ccccc1)C(=O)OCC(=O)Nc1ccc(S(N)(=O)=O)cc1 (stereo not given)	1.03	0.7
Cc1nnc(C)n1/N=C\c1ccccc1Br	1.01	3.8
COc1ccccc1NC(=O)/C(=C/c1ccccc1)c1ccccc1	1.07	1.2
CCc1ccc(N2CC(C(=O)Nc3ccc(Br)cc3)CC2=O)cc1 (stereo not given)	1.01	-0.7
O=S(=O)(N=C(c1ccc(F)cc1)N1CCOCC1)c1ccccc1	0.996	5.2
COc1cccc(C(=O)N2CCN(C3CC4CCC3C4)CC2)c1 (stereo not given)	0.683*	-9.9
Cc1ccnc(NS(=O)(=O)c2ccc(NC(=O)c3cccc(Oc4ccccc4)c3)cc2)n1	1.04	5.9
COc1ccc(CCNc2cc(N3CCN(C)CC3)ccc2[N+](=O)[O-])cc1OC	0.98	46.2*
O=C(Nc1ccccc1)Nc1nnc(-c2ccccc2)s1	1.1	6.9
Cc1nc2ccccn2c1C(=O)NC(C)c1ccccc1 (stereo not given)	1.07	-4.3
Cc1ccc(-c2cc(C(F)(F)F)n3ncc(C(=O)N4CCN(c5ccc(F)cc5)CC4)c3n2)cc1	0.613*	9.6
CC1CC(C)CN(C(=O)c2ccc(Cl)cc2)C1 (stereo not given)	1.05	-4.9
O=C1C2C3C=CC(CC3)C2C(=O)N1/N=C\c1ccc(I)o1 (stereo not given)	1.02	-1.9
CCCOc1ccc(CSc2nncn2N)cc1	0.98	1.3
Nc1ccc(NC(=O)c2ccc(Cl)cc2Cl)c(Cl)c1	0.629*	4.0
Cc1cccc(NC(=O)C2CC(=O)N=C(N)S2)c1 (stereo not given)	1.03	-1.5
CCOC(=O)c1c(NC(=O)c2ccc([N+](=O)[O-])cc2)sc2c1CCCCC2	0.981	-10.4
O=C(c1cc(Br)ccc1Cl)N1CCN(c2ccc([N+](=O)[O-])cc2)CC1	1.02	2.2
Cc1ccc(/C=C(\C#N)c2nc3ccccc3s2)cc1	0.859	2.7
CCOc1ccc(-c2nnc(NC(=O)Nc3ccccc3)s2)cc1	0.738*	12.3
SMILES	Cy5 interf NS3h	HCV NS3h FP
Cc1nc2ccccc2n1S(=O)(=O)c1ccc(Br)cc1	0.978	-1.6
CCN(CC)C(=S)SCC(=O)Nc1cc(C)ccc1C	0.999	16.2
Cc1ccccc1NC(=S)NCCOc1ccccc1Cc1ccccc1	0.598*	10.5
CC1(C)CC(C)(c2ccc([N+](=O)[O-])cc2)c2cc([N+](=O)[O-])ccc21 (stereo not given)	0.93	7.6
CCOc1ccc(/C=C2\N=C(c3ccccc3F)OC2=O)cc1	1.01	52.6*
O=C1/C(=C/c2ccc(Br)o2)SC(=S)N1c1ccccc1	0.64*	17.0
C=CCN1C(=O)/C(=C\c2ccccc2OCc2ccc(Cl)cc2)SC1=S	0.987	16.2
CC(=O)Nc1cc(C23CC4CC(CC(C4)C2)C3)ccc1C	0.963	0.0
Cc1cccc(N2C(=O)C(=O)C(=C(O)c3ccccc3)C2c2cccc([N+](=O)[O-])c2)c1 (stereo not given)	0.986	-19.8
O=C(Oc1cccc(C(=S)N2CCOCC2)c1)c1ccc([N+](=O)[O-])cc1	0.656*	19.8
COC(=O)CNC(=O)C1COc2ccccc2O1 (stereo not given)	1.23*	5.5
COc1ccccc1CNC(=O)Cc1ccccc1[N+](=O)[O-]	1.04	13.8
COc1ccc(CN2CCN(S(=O)(=O)c3ccc(C)cc3)CC2)cc1OCc1ccccc1	0.742*	9.6
Cc1ccc(C(O)=CC(=O)C(=O)NCc2ccccc2)cc1	1.11	22.3
O=C(Nc1ccc(Cl)c(Cl)c1)c1nn2c(c1Br)NC(c1cccs1)CC2C(F)(F)F (stereo not given)	1.01	11.7
Cc1ccc(N2NC(=O)/C(=C/c3ccc(Cl)cc3)C2=O)cc1	0.675*	24.9
Cc1ccc(-c2cc(C(F)(F)F)n3ncc(C(=O)N(C)Cc4ccccc4)c3n2)cc1	0.615*	8.7
O=C1NC(=O)N(c2ccc(Cl)cc2)C(=O)/C1=C\c1ccc(-c2ccc([N+](=O)[O-])cc2)o1	1.02	7.6
COc1c(Cl)cc(C(=O)Nc2cccc(C(F)(F)F)c2)cc1Cl	0.526*	1.2
COc1ccc(CCNC2CC(=O)N(c3ccc(C)cc3)C2=O)cc1 (stereo not given)	1.06	20.9
COc1ccccc1C(=O)O/N=C1\CCCc2c1ccc(OC)c2[N+](=O)[O-]	0.741*	21.7
CCC(CO)Nc1cc(N2CCOCC2)ccc1[N+](=O)[O-] (stereo not given)	0.727*	14.1
O=C1CC(c2ccccc2)CC2=C1C(c1ccc([N+](=O)[O-])cc1)Nc1ccc(C(=O)c3ccccc3)cc1N2 (stereo not given)	1.06	10.0
O=C(Oc1ccccc1C(=S)N1CCOCC1)c1ccc([N+](=O)[O-])cc1	0.889	1.6
Cc1ccc(C2CC(C(F)(F)F)n3nc(C(=O)Nc4ccc(F)cc4F)cc3N2)cc1 (stereo not given)	0.569*	2.2
SMILES	Cy5 interf NS3h	HCV NS3h FP
N#Cc1cc(N=Cc2cccc(C=Nc3ccc(N)c(C#N)c3)c2)ccc1N	1.23*	7.3
CCOc1cc(/C=C(\C#N)c2nn(CCO)c(N)c2C#N)cc(Br)c1OC	0.986	-17.7
Cc1cc(Nc2cc(Cl)cc(Cl)c2)n2ncnc2n1	0.915	-0.6
O=C(CCCC(=O)OCC(F)(F)C(F)F)Nc1ccc(F)cc1F	1.14	2.8
O=C(O)c1c(-c2ccccc2)oc2ccc(OCc3ccccc3F)cc12	1.01	5.2
Cc1cccc(/C(N)=N\OC(=O)CCc2ccccc2)c1	1	5.0
O=C(c1nn2c(c1Br)NC(c1cccs1)CC2C(F)(F)F)N1CCCC1 (stereo not given)	0.507*	15.2
COc1ccccc1N(CC(=O)Nc1ccc(C)cc1C)S(=O)(=O)c1ccccc1	1.07	7.8
CC(C)(C)OC(=O)COc1cc2oc(=O)cc(-c3ccccc3)c2cc1Cl	1.08	8.7
COc1cc(/C=C2/C(=O)N(c3ccccc3)N=C2C)cc([N+](=O)[O-])c1O	0.935	4.2
COCCNC(=O)CN(c1ccc(OC)cc1)S(C)(=O)=O	1.01	1.7
COc1cc(/C=C2/SC(=S)NC2=O)cc(Cl)c1OC(C)C	0.873	6.6
O=C1C(=O)N(Cc2ccccc2Cl)c2ccccc21	0.955	5.9
CCOc1ccccc1NC(=O)c1c(NC(=O)c2cccs2)sc2c1CCCC2	1.03	41.3*
O=C1N/C(=N/N=C\c2ccccc2)S/C1=C\c1ccccc1	1.11	-13.9
Cc1ccccc1OCC(=O)Nc1cccc(NC(=O)c2ccccc2Cl)c1	0.995	12.7
CCCCOC(=O)c1ccc(NC(=O)C2CC(C)=C(C)CC2C(=O)O)cc1 (stereo not given)	0.998	3.2
CCCCN1C(=O)/C(=C/c2ccc(OC)cc2OC)SC1=S	0.958	16.1
COc1ccc(CN2CCN(C(=O)CC(C)C)CC2)cc1OCc1ccccc1	0.996	-1.6
